About 83,000 compounds went through this panel and 20% of them were active in at least one assay; those are over-represented in the sample as a whole.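 Single-concentration screen, 48 h exposure, 96-well plates. Endpoint: percent growth. Below 10 = active.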 A number with no mark means an inactive call. Activity calls are given as the source filed them.
System: BT-549 breast
Assay: NCI-60 one-dose screen, 48 h (100 = growth as untreated, 0 = no growth, -100 = all killed)
Settings: 10 µM

Compound | growth
O=C(CF)N(O)c1ccc(/C=C/c2ccccc2)cc1 | 44.9%
COc1ccc(/C=C(/C(=O)N2CCCC2)c2cc(OC)c(OC)c(OC)c2)cc1N | 57.1%
Nc1nc(N)c(-c2ccc(Cl)c(Cl)c2)c(/C=C/c2ccc(S(=O)(=O)F)cc2)n1 | 94.6%
Oc1ccc(O)c2c1C1(Cl)C(Cl)=C(Cl)C2(Cl)C1(Cl)Cl | 29.2%
CN(C)P1(N(C)C)=NP(N(C)C)(N(C)C)=NP(N(C)C)(N(C)C)=N1 | 105%
CCCCNCCc1ccccn1 | 98.2%
CNC(=O)Oc1cccc(OC)c1 | 103%
C=C=[CH][Sn]([c]1ccccc1)([c]1ccccc1)[c]1ccccc1 | -34.9% (active)
NC(=O)SCC(=O)Nc1ccc([As](=O)(O)O)cc1 | 92%
C[C@]12CC[C@H]3[C@@H](C[C@@H]4N=C(c5ccc(O)cc5)S[C@@]45C[C@H](O)CC[C@]35C)[C@@H]1CC[C@@H]2O | 59.3%
CC1(C)N=C(N)N=C(N)N1c1ccc(CCCCc2ccc(S(=O)(=O)F)cc2)cc1 | 48.7%
COc1cc2c(cc1OC)CN(C)C(C)C2 (centres undefined) | 115%
CC(C)C1c2ccc(O)cc2Oc2nc(N)c(C#N)c(N)c21 (centres undefined) | 84.2%
CC1(C)N=C(N)N=C(N)N1c1ccc(CNC(=O)Nc2ccc(S(=O)(=O)F)c(Cl)c2)c(Cl)c1 | 48.6%
CSc1ccccc1NP1(=O)OCC(C)([N+](=O)[O-])CO1 (centres undefined) | 90.1%
C[CH2][Pb]([CH2]C)([CH2]C)[O]C(=O)COc1ccccc1 | -11.4% (active)
COc1ccc(/C=C\c2cc(OC)c(OC)c(OC)c2)cc1N/C=C\C(=O)c1c[nH]c2ccccc12 | 6.79% (active)
CCCC(C)(C)c1ccc2c(c1)OC(C)(C)[C@@H]1CC=C(C)C[C@@H]21 | 97.7%
CC1(CF)NC(=O)NC1=O (centres undefined) | 104%
O=C(Nc1ccc(S(=O)(=O)F)cc1)Oc1ccccc1 | 98.2%

System: MDA-MB-435 melanoma
Assay: as above
Settings: 10 µM unless noted

Compound | growth
Fc1ccc(C2=NN(c3ccccc3)C(c3sc(N(CCCl)CCCl)nc3Cl)C2)cc1 (centres undefined) | 93.9%
CC[C@H](C)[C@H](NC(=O)Nc1ccccc1)C(=O)N(C)[C@H](C[C@@H](OC(C)=O)c1nc(C(=O)N[C@@H](Cc2ccccc2)C[C@H](C)C(=O)OC)cs1)C(C)C | -36.7% (active)
c1ccc(CCN2CCCCC2Cc2ccccc2)cc1 (centres undefined) | 118%
CC(=O)O[C@H]1CCC2(C)C(=CCC3C2CCC2(C)/C(=N/OC(=O)c4ccc(N(CCCl)CCCl)cc4)CCC32)C1 (some centres undefined) | 47.1%
O=C(N/N=C/c1ccc(N(CCCl)CCCl)cc1)c1cc(=O)[nH]c(=O)[nH]1 | 116%
O=[As]c1ccc(C(=O)c2ccc(Oc3ccccc3)cc2)cc1 (centres undefined) | -52% (active)
O=[N+]([O-])c1cc([N+](=O)[O-])c(Cl)c(Cl)c1Cl | 19.3%
Cc1cc(NC(=O)NCCOc2ccc(N3C(N)=NC(N)=NC3(C)C)cc2Cl)ccc1S(=O)(=O)F | 18.8%
COc1ccc2c(c1)NC1=C(C(=O)OC1)C2c1cc(OC)c(OC)c(OC)c1 (centres undefined) | -35.5% (active)
C=CCc1ccc(OC(=O)Cc2ccccc2)c(OC)c1 | 107%
CC(C)(O)/C=C/C(=O)[C@](C)(O)[C@H]1[C@H](O)C[C@@]2(C)[C@@H]3CC=C4[C@@H](C=C(O)C(=O)C4(C)C)[C@]3(C)C(=O)C[C@]12C | -52.1% (active)
C[C@]12CCc3sc(-c4ccc(Cl)cc4)nc3C1=CC[C@@H]1[C@@H]2CC[C@]2(C)C(=O)CC[C@@H]12 | 75.7%
C=CCC1(CC)C(=O)NC(=S)NC1=O | 103%
O=C(CF)N(O)c1ccc(/C=C/c2ccccc2)cc1 | 72.3%
COc1ccc(/C=C(/C(=O)N2CCCC2)c2cc(OC)c(OC)c(OC)c2)cc1N | -39.8% (active)
Nc1nc(N)c(-c2ccc(Cl)c(Cl)c2)c(/C=C/c2ccc(S(=O)(=O)F)cc2)n1 | 87.5%
Nc1c(Br)cc([N+](=O)[O-])cc1[N+](=O)[O-] | 112%
Oc1ccc(O)c2c1C1(Cl)C(Cl)=C(Cl)C2(Cl)C1(Cl)Cl | -3.33% (active)
CN(C)P1(N(C)C)=NP(N(C)C)(N(C)C)=NP(N(C)C)(N(C)C)=N1 | 109%
CCCCNCCc1ccccn1 | 109%

Compound | growth
CNC(=O)Oc1cccc(OC)c1 | 95.5%
C=C=[CH][Sn]([c]1ccccc1)([c]1ccccc1)[c]1ccccc1 | -59.5% (active)
NC(=O)SCC(=O)Nc1ccc([As](=O)(O)O)cc1 | 98.5%
C[C@]12CC[C@H]3[C@@H](C[C@@H]4N=C(c5ccc(O)cc5)S[C@@]45C[C@H](O)CC[C@]35C)[C@@H]1CC[C@@H]2O | 92%
CC1(C)N=C(N)N=C(N)N1c1ccc(CCCCc2ccc(S(=O)(=O)F)cc2)cc1 | 18.9%
Nc1c(Br)cc2c3c(cccc13)-c1ccccc1-2 | 78.8%
COc1cc2c(cc1OC)CN(C)C(C)C2 (centres undefined) | 101%
CC(C)C1c2ccc(O)cc2Oc2nc(N)c(C#N)c(N)c21 (centres undefined) | 103%
c1ccc2nc(OCCN3CC3)ccc2c1 | 83.3%
CC1(C)N=C(N)N=C(N)N1c1ccc(CNC(=O)Nc2ccc(S(=O)(=O)F)c(Cl)c2)c(Cl)c1 | 13.5%
c1ccc(-c2ccc3ccccc3[o+]2)cc1 | 101%
CSc1ccccc1NP1(=O)OCC(C)([N+](=O)[O-])CO1 (centres undefined) | 107%
CC1COC(=O)C1 (centres undefined) | 102%
C[CH2][Pb]([CH2]C)([CH2]C)[O]C(=O)COc1ccccc1 | -31.9% (active)
COc1ccc(/C=C\c2cc(OC)c(OC)c(OC)c2)cc1N/C=C\C(=O)c1c[nH]c2ccccc12 | -7.95% (active)
CCCC(C)(C)c1ccc2c(c1)OC(C)(C)[C@@H]1CC=C(C)C[C@@H]21 | 105%
OC1(c2ccc(Cl)cc2Cl)c2ccccc2C2=NCCN21 (centres undefined) | 98%
CC1(CF)NC(=O)NC1=O (centres undefined) | 107%
O=C(Nc1ccc(S(=O)(=O)F)cc1)Oc1ccccc1 | 99.9%

Reference: PubChem BioAssay (NCI)
